# Where “and” joins values, the source holds several entries; their conditions need not be identical. Identical values can stand only once. Records with an inconclusive call do not appear. A number with no mark means an inactive call. Calls of active or inactive are those of the source. The call rests on the fitted dose curve; in most records, active means well fitted cell-killing curve with a large enough effect in the repeat runs; inconclusive means weak or mixed curves, or effect the other way; inactive means flat fitted curve, though single readings scatter.
# Test: qHTS assay to identify small molecule antagonists of the androgen receptor (AR) signaling pathway using the MDA cell line - cell viability counter screen (AID 743041; further: nearly all actives have a fitted effect of over 45% in size)
# Conditions: MDA-kb2 viability, CellTiter-Fluor, 16 h, cells co-treated with R1881 androgen agonist; series mostly up to 70.3 µM; viability change, negative = cytotoxic: at the top concentration
# Text: National Center for Advancing Translational Sciences [NCATS]
# NIH Chemical Genomics Center [NCGC]
# U.S. Environmental Protection Agency [EPA]
# National Institutes of Environmental Health Sciences [NIEHS]
# National Toxicology Program [NTP]
# U.S. Food and Drug Administration [FDA]
# Androgen receptor (AR), a nuclear hormone receptor, plays a critical role in AR-dependent prostate cancer and other androgen related diseases. Endocrine disrupting chemicals (EDCs) and their interactions with steroid hormone receptors like AR may cause disruption of normal endocrine function as well as interfere with metabolic homeostasis, reproduction, developmental and behavioral functions. To identify the compounds that inhibit AR signaling, MDA-kb2 AR-luc cell line (from ATCC, deposited by Wilson et al.) was used to screen the Tox21 10K compound library. MDA-kb2 AR-luc cell line is human breast carcinoma cell line that was stably transfected with a luciferase reporter gene under control of the MMTV promoter containing response elements for both androgen receptor (AR) and glucocorticoid receptor (GR). The cytotoxicity of the Tox21 compound library against the MDA-kb2 AR-luc cell line was tested in parallel by measuring the cell viability using CellTiter-Fluor assay (Promega, Madison, WI) in the same wells.
# Tox21 Assay Protocol Summary:
# MDA-kb2 AR-luc cells were dispensed at 3,000 cells/4 uL/well of culture medium into white wall/solid-bottom 1536-well plates using a Multidrop Combi (ThermoFisher Scientific, Waltham, MA) dispenser. After the assay plates were incubated at a 37C and 0% CO2 for 5 hr, 23 nL of compounds dissolved in DMSO, positive controls or DMSO only was transferred to the assay plate by a Pintool station (Kalypsys, San Diego, CA), followed by addition of 1 uL of agonist (R1881) in culture medium using a Bioraptr Flying Reagent Dispenser (FRD) workstation (Beckman Coulter, Indianapolis, IN, USA). The plates were incubated at a 37C and 0% CO2 for 16 h. After 15.5 h incubation, 1uL of CellTiter-Fluor reagent (Promega) was added using a Bioraptr FRD to each plate for measuring cytotoxicity. The fluorescence intensity was quantified on a ViewLux plate reader (PerkinElmer, Shelton, CT) following 30 min incubation at 37C and 0% CO2.
# On the % scale 0 is the no-effect control and ±100 the full control effect; potency means the concentration at half of the fitted maximal effect.
Compound,"viability change, negative = cytotoxic",Potency
CCCCCBr,-2.12% [at 95 µM],–
C[C@H]1O[C@H](OC2[C@@H](O)[C@@H](O)C(O)[C@H](O)[C@H]2O)[C@@H](N)C[C@@H]1N=C(N)C(=O)O (stereo not given in full),0.204%,–
CC(C)(C)N(NC(=O)c1ccc(Cl)cc1)C(=O)c1ccccc1,1.54%,–
C=C(Cl)Cl,-8.62% [at 95 µM],–
CCCCC(CC)CO[N+](=O)[O-] (stereo not given),2.85%,–
SCc1ccccc1,13.7% [at 95 µM],–
C[C@]12C=CC3=C4CCC(=O)C=C4CC[C@H]3[C@@H]1CC[C@@H]2O,22%,–
COc1ccc2c(c1OC)C(=O)O[C@H]2[C@@H]1c2cc3c(cc2CCN1C)OCO3,-3.37%,–
FC(Cl)(Cl)C(F)(Cl)Cl,2.01% [at 95 µM],–
O=C(Cc1ccccc1)c1ccccc1,-1.6%,–
c1ccc2c(c1)sc1ccccc12,–,inactive
NNCCO,4.03%,–
CCCSP(=S)(OCC)Oc1ccc(SC)cc1 (stereo not given),14.3%,–
C[N+]1(CCC(C(N)=O)(c2ccccc2)c2ccccc2)CCCCC1,-4.51%,–
CCCN(CCOc1c(Cl)cc(Cl)cc1Cl)C(=O)n1ccnc1,–,inactive
OC[P+](CO)(CO)CO,–,inactive
CC[N+]1(CCOC(=O)C(O)(c2ccccc2)c2ccccc2)CCCCC1,1.93%,–
CCOc1cccc(C2(N3CCN(c4ccccc4)CC3)CCC(C)CC2)c1 (stereo not given),-0.658%,–
CCSCc1ccccc1OC(=O)NC,-2.55%,–
O=C(NC(=O)c1cc(F)c(F)cc1Cl)Nc1cc(F)ccc1N1CCC(C(=O)O)CC1,-1.41%,–

Compound,"viability change, negative = cytotoxic",Potency
CCCC(C)(COC(N)=O)COC(=O)NC(C)C (stereo not given),–,inactive
Nc1cc(Cl)cc(C(=O)O)c1Cl,–,inactive
CC(C)CCON=O,–,inactive
COc1cc(CC(C)N)c(OC)cc1Br (stereo not given),-7.47% [at 95 µM],–
CN(C)c1ccc(N=O)cc1,–,54.6 µM (active) and 27.3 µM (active)
O=C(N[C@H]1CN2CCC1CC2)c1ccc2c(c1)OCCO2,-0.699%,–
COC(=O)Cc1ccccc1,5.88%,–
O=C1NC(=O)C(=O)C(=O)N1,8.33% [at 95 µM],–
Cc1ccc2c(C)cccc2c1,-4.08%,–
C[C@H](N)[C@H](O)c1ccc(O)c(O)c1,0.417%,–
O=C=NC1CCCCC1,1.16%,–
NC(=S)c1c(Cl)cccc1Cl,-2.63%,–
c1ccc2sc(SNC3CCCCC3)nc2c1,–,inactive
O=C([O-])c1ccccn1.O=C([O-])c1ccccn1.O=C([O-])c1ccccn1.[Cr+3],-5.07%,–
CCCCC(CC)COC(=O)c1c(Br)c(Br)c(Br)c(Br)c1C(=O)OCC(CC)CCCC (stereo not given),-1.99%,–
O=C(O)C(O)C(O)C(=O)O (stereo not given),1.72%,–
CCCCCl,–,inactive
O=S(=O)(Cl)Cl,-0.311%,–
Cc1nc2ccccc2c(=O)n1-c1ccccc1Cl,-1.97%,–
C=CCSSCC=C,6.57%,–

# From PubChem BioAssay (Tox21)
